What is called inhibition is the change of the read-out against control, counted positive when it falls.

Values joined by “and” are separate entries in the source; they are usually repeats but may differ in a detail not shown here. Identical values can stand only once.

Here are results for 31 molecules from ChEMBL document CHEMBL1961873, “Compounds: GSK PKIS; Assays: Nanosyn kinase panel” (2012).

For the first assay, the target named is NT-3 growth factor receptor (Homo sapiens) (UniProt Q16288). The following applies: at 1 µM.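 Further: mean TRKC inhibition from the GSK PKIS kinase inhibitor set, with assays run by Nanosyn.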
Chain of NT-3 growth factor receptor (Homo sapiens) (Q16288 32-839 limits assumed): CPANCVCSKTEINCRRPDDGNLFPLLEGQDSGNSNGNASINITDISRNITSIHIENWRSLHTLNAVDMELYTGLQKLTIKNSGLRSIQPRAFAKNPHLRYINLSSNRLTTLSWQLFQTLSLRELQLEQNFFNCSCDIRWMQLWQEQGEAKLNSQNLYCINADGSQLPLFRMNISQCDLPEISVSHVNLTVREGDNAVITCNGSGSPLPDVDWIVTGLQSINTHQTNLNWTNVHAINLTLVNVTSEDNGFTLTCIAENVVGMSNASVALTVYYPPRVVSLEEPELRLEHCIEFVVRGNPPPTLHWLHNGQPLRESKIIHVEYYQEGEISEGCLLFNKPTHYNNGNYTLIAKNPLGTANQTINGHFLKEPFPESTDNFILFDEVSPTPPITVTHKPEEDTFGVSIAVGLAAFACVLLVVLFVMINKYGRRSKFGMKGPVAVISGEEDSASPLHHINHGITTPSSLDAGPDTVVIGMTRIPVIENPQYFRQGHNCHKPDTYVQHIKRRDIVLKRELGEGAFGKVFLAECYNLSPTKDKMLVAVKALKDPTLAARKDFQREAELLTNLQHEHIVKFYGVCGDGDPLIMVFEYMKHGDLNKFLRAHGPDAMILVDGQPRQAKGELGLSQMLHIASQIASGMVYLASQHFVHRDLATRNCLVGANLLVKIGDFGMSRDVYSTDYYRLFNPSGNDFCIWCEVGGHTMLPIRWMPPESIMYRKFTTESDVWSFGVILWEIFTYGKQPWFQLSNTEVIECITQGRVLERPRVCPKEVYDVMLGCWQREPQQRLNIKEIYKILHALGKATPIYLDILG
For the molecule `CS(=O)(=O)CCNCc1ccc(-c2ccc3ncnc(Nc4ccc(OCc5ccccc5)cc4)c3c2)o1`, the inhibition was found to be 5.1%.

Consider `NS(=O)(=O)c1ccc(N/N=C2\C(=O)Nc3ccc(C(=O)NCc4ccncc4)cc32)cc1`, for which the inhibition was found to be 66.2%.

On to `COc1cc(N2CCN(C(C)C)CC2)ccc1Nc1nc(Nc2cccc(F)c2C(=O)O)c2cc[nH]c2n1`, for which the inhibition was 4.58%.

For the molecule `CC1=C(C(=O)Nc2ccc3[nH]nc(C)c3c2)C(c2ccc(C(F)(F)F)cc2)CC(=O)N1` (stereo unspecified), the inhibition stood at 6.4%.

In the case of `O=C(O[C@H]1CN[C@H](C#Cc2cc3ncnc(Nc4ccc(OCc5cccc(F)c5)c(Cl)c4)c3s2)C1)N1CCOCC1`, the inhibition was found to be 7.73%.

On to `COc1cccc(Nc2nccc(-c3cnn4ncccc34)n2)c1`, for which the inhibition came to 37.6%.

Take `CNC(=O)c1sc(-n2cnc3cc(OC)c(OC)cc32)cc1OCc1ccccc1C(F)(F)F`: the inhibition was found to be 6.32%.

Take `COc1cc2c(cc1Nc1nc(Nc3cccc(F)c3C(N)=O)c3cc[nH]c3n1)N(C(=O)CN1CCN(C(C)C)CC1)CC2`: the inhibition was -0.99%.

`Fc1ccc(Nc2nccc(-c3c(-c4ccc(C(F)(F)F)cc4)nn4ncccc34)n2)cc1F`: the inhibition is 2.83%.

For the molecule `Cn1c(-c2nonc2N)nc2cnccc21`, the inhibition was 1.22%.

Take `CS(=O)(=O)Nc1ccc(-c2ccc3c(NC(=O)C4CC4)n[nH]c3c2)cc1`: the inhibition turned out to be 9.06%.

As to `COc1cccc(-n2ncc3c(N/N=C/c4ccc(C(=O)NCCN(C)C)cc4)ncnc32)c1`, the inhibition was determined as 20.7%.

For the molecule `COc1cc(N2CCN(C(C)C)CC2)ccc1Nc1nc(Nc2cccc3ncccc23)c2cc[nH]c2n1`, the inhibition was found to be 0.74%.

For the molecule `CCCNc1cccc(-n2ncc3c(N/N=C/c4ccncc4)ncnc32)c1`, the inhibition came to 36.8%.

In the case of `NC(=O)c1ccc2c(-c3ccnc(NCCCO)n3)c(-c3ccc(F)cc3)nn2c1`, the inhibition was determined as 2.98%.

The next assay addresses T1, Tyrosine-protein kinase TXK (Homo sapiens) (UniProt P42681).
T1 sequence (whole entry): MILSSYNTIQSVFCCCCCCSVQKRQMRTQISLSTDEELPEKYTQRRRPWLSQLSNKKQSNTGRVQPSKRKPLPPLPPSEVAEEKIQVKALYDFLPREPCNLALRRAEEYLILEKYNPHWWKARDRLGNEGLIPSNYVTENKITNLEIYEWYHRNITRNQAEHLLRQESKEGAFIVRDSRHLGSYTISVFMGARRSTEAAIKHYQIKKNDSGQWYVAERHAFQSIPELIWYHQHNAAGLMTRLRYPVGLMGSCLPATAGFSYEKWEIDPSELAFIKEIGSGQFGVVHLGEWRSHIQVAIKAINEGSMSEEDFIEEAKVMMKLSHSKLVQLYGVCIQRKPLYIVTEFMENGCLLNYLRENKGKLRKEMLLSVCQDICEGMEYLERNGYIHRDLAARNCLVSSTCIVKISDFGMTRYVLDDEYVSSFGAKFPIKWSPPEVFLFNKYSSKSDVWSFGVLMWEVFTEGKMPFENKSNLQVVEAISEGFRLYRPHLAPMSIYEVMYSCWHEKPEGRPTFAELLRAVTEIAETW
The note with it: at 0.1 µM.
Regarding `NS(=O)(=O)c1ccc(N/N=C2\C(=O)Nc3cccc(CCc4ccncc4)c32)cc1`, the inhibition turned out to be 2.92%.

As to `COC(=O)Nc1nc2ccc(Oc3ccc(NC(=O)Nc4cc(C(F)(F)F)ccc4F)cc3)cc2s1`, the inhibition amounted to 1.96%.

Regarding `CCn1c(-c2nonc2N)nc2cncc(C(=O)NCCNC)c21`, the inhibition was -1.02%.

As for `Cc1cc(O)cc(C)c1/C=C/c1cncc(C(=O)OC(C)(C)C)c1`, the inhibition is 8.06%.

In the case of `CS(=O)(=O)CCNCc1ccc(-c2ccc3ncnc(Nc4ccc(OCc5cccc(C(F)(F)F)c5)cc4)c3c2)o1`, the inhibition was found to be 5.9%.

Take `COC(=O)Nc1nc2cc(Oc3ccc(NC(=O)Nc4ccccc4)cc3)ccc2[nH]1`: the inhibition is 1.84%.

As for `O=C1Nc2ccccc2/C1=C1\CCc2cc(O)ccc21`, the inhibition was 2.88%.

As for `CC1(C)CC(n2cnc(-c3ccc(F)cc3)c2-c2ccnc(N)n2)CC(C)(C)N1`, the inhibition was 0.09%.

Turning to `COc1ccc(-c2nn3ncccc3c2-c2ccnc(Nc3ccc(F)c(F)c3)n2)cc1`, the inhibition was found to be 2.4%.

In the case of `CCS(=O)(=O)c1ccc(OC)c(Nc2ncc(-c3cccc(C(C)=O)c3)o2)c1`, the inhibition amounted to 13%.

As to `COc1cc(Nc2ncc(-c3ccccc3)o2)cc(OC)c1`, the inhibition is -1%.

As for `c1cnn2ncc(-c3ccnc(NCCCN4CCOCC4)n3)c2c1`, the inhibition is 1.71%.

In the case of `Cc1c2ccc(N(C)c3ccnc(Nc4cccc(S(N)(=O)=O)c4)n3)cc2nn1C`, the inhibition is 20.5%.

Regarding `CS(=O)(=O)Nc1ccc(-c2cc(-c3ccccc3)cc(C(N)=O)c2N)cc1`, the inhibition was 0.48%.

On to `O=C(O[C@H]1CN[C@H](C#Cc2cc3ncnc(Nc4ccc5c(cnn5Cc5ccccc5)c4)c3s2)C1)N1CCOCC1`, for which the inhibition stood at 0.8%.

Take `Nc1nonc1-c1nc2cnccc2n1C1CC1`: the inhibition is 4.13% and -0.96%.

`CS(=O)(=O)CCNCc1ccc(-c2ccc3ncnc(Nc4ccc(OCc5ccccc5)cc4)c3c2)o1`: the inhibition amounted to 0.48%.

For the molecule `NS(=O)(=O)c1ccc(N/N=C2\C(=O)Nc3ccc(C(=O)NCc4ccncc4)cc32)cc1`, the inhibition worked out at 2.66%.

With `COc1cc(N2CCN(C(C)C)CC2)ccc1Nc1nc(Nc2cccc(F)c2C(=O)O)c2cc[nH]c2n1`, the inhibition was 1.98%.

Turning to `CC1=C(C(=O)Nc2ccc3[nH]nc(C)c3c2)C(c2ccc(C(F)(F)F)cc2)CC(=O)N1` (stereo unspecified), the inhibition was 3.55%.

With `O=C(O[C@H]1CN[C@H](C#Cc2cc3ncnc(Nc4ccc(OCc5cccc(F)c5)c(Cl)c4)c3s2)C1)N1CCOCC1`, the inhibition came out at 1.89%.

Regarding `COc1cccc(Nc2nccc(-c3cnn4ncccc34)n2)c1`, the inhibition was determined as 2.32%.

As for `CNC(=O)c1sc(-n2cnc3cc(OC)c(OC)cc32)cc1OCc1ccccc1C(F)(F)F`, the inhibition amounted to 5.54%.

As for `COc1cc2c(cc1Nc1nc(Nc3cccc(F)c3C(N)=O)c3cc[nH]c3n1)N(C(=O)CN1CCN(C(C)C)CC1)CC2`, the inhibition turned out to be 7.39%.

With `Fc1ccc(Nc2nccc(-c3c(-c4ccc(C(F)(F)F)cc4)nn4ncccc34)n2)cc1F`, the inhibition was 2.95%.

Take `Cn1c(-c2nonc2N)nc2cnccc21`: the inhibition worked out at 4.05%.

Consider `CS(=O)(=O)Nc1ccc(-c2ccc3c(NC(=O)C4CC4)n[nH]c3c2)cc1`, for which the inhibition is 2.62%.

On to `COc1cccc(-n2ncc3c(N/N=C/c4ccc(C(=O)NCCN(C)C)cc4)ncnc32)c1`, for which the inhibition turned out to be 7.49%.

As for `COc1cc(N2CCN(C(C)C)CC2)ccc1Nc1nc(Nc2cccc3ncccc23)c2cc[nH]c2n1`, the inhibition turned out to be 0.48%.

For the molecule `CCCNc1cccc(-n2ncc3c(N/N=C/c4ccncc4)ncnc32)c1`, the inhibition is 2.17%.

Consider `NC(=O)c1ccc2c(-c3ccnc(NCCCO)n3)c(-c3ccc(F)cc3)nn2c1`, for which the inhibition came to 9.73%.
